# Experimental data published in PubChem BioAssay AID1347076 (National Center for Advancing Translational Sciences (NCATS), 2019).
# Hit rate of the full screen: of about 400,000 compounds, about 13,000 (3.2%) were called active. Another 18% or so got no clear call; they are omitted. The full list was thinned out, with actives kept by preference. Unmarked numbers belong to inactive results. Calls come from the whole dose curve; as a rule, active = well fitted cell-killing curve with a large enough effect; inconclusive = small, poorly fitted or top-dose-only effect, or effect the other way; inactive = flat fitted curve, though single readings scatter.
# Experiment: qHTS assay for MDR1-selective chemotherapeutics: Primary screen using the drug-selected MDR subline cells KB-V1; note: nearly all actives have a fitted effect of over 60% in size
# Settings: KB-V1 MDR cells viability, CellTiter-Glo, 72 h; series mostly up to 46.1 µM; activity change, negative = cytotoxicity: at the top concentration
# Outline: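 Following 72 h at 37 degrees C with compound, KB-V1 cell viability was read by CellTiter-Glo luminescence, medium being phenol-red-free DMEM plus 10% FBS; concentration-response parameters came from normalized, curve-fitted qHTS data.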
# % is set by controls: 0 for no effect and ±100 for the full control effect; potency is the fitted concentration of half-maximal effect.
Structure (SMILES),"activity change, negative = cytotoxicity [%]",Potency
O=C(Nc1ccc(Cl)cn1)c1ccccc1-c1ccccc1,-17.1,–
OC(CBr)CN1CCCCC1 (stereo not given),6.25,–
COc1cc2nnn(-c3ccncc3)c2cc1OC,-1.5,–
CO[C@@H]1CN(C)C(=O)c2cc(NC(=O)Nc3cc(F)ccc3F)ccc2OC[C@H](C)N(C(=O)c2ccccn2)C[C@@H]1C,5.61,–
Cc1ccc(-c2nnc3ccc(SCC(N)=O)nn23)cc1,-16.7,–
CN(C)c1ccc(/C=C/c2sc3ccccc3[n+]2C)cc1,13.9,–
O=C(NC1CCCC1)C(c1ccc(Cl)cc1)N(C(=O)c1csnn1)C1CC1 (stereo not given),-1.08,–
CCOC(=O)C1(S(=O)(=O)c2ccccc2)CCN(Cc2ccccc2)CC1,–,16.4 µM (active)
OC(c1cc(Cl)cc(Cl)c1)c1ncc(-c2ccccc2C(F)(F)F)[nH]1 (stereo not given),0,–
Cc1c(Cl)cccc1NC(=O)Nc1ccc(C(=O)N2CCCC2)cc1,–,16.4 µM (active)
CC(=O)Nc1cc(-c2cccc(CO)c2)cn2c(-c3cccc(C(F)(F)F)c3)cnc12,5.62,–
CCOC(=O)N1CCN(C(=O)c2ccc(S(=O)(=O)Nc3cccc(C(F)(F)F)c3)cc2)CC1,-0.0688,–
COc1ccccc1-n1c(SCC(=O)Nc2ccc(Cl)cc2)nc(O)c(Cc2ccccc2)c1=O,6.89,–
CC1(C(=O)NCc2ccc3c(c2)OCO3)CCN1C(=O)Cc1cccc2ccccc12 (stereo not given),2.6,–
CCOc1ccc(S(=O)(=O)c2cn(Cc3ccc(OC)cc3)c3ccc(F)cc3c2=O)cc1,7.8,–
CC(C)S(=O)(=O)c1csc(NC(=O)Nc2ccc(Cl)cc2)c1Cl,–,20.6 µM (active)
CCC(C)NC(=O)c1ccccc1NC(=O)c1ccccc1N(C)S(C)(=O)=O (stereo not given),0,–
CCOCCCNC(=O)C(NC(=O)CNC(=O)c1ccccc1)c1ccc(C)cc1 (stereo not given),0.549,–
O=C(Cc1cccs1)Nc1cccc(-c2nc3ccccc3[nH]2)c1,–,16.4 µM (active)
Cc1ccc(C)c2[nH]c(=O)c(CN(Cc3cccnc3)C(=S)NCc3ccco3)cc12,-4.35,–
Cc1ccc(C)c2[nH]c(=O)c(CCNC(=O)c3cccs3)cc12,-0.813,–
CCCCn1nnnc1C(c1cc2ccccc2o1)N(C)Cc1ccc(Cl)c(Cl)c1 (stereo not given),-11,–
COc1ccc(CCNc2nc(-c3ccc(F)cc3)cc(C(F)(F)F)n2)cc1OC,0,–
O=C(Nc1nc2ccccc2s1)c1ccc2c(c1)OCO2,-25.4,–
CCOC(=O)c1csc(NC(=O)c2ccc(S(=O)(=O)N3CCCC3)cc2)n1,14.3,–

Structure (SMILES),"activity change, negative = cytotoxicity [%]",Potency
O=c1[nH]c(CCl)nc2cc(-c3ccc(Cl)cc3)sc12,–,16.4 µM (active)
CN(CC(=O)Nc1cccc(F)c1)CC(=O)Nc1cccc([N+](=O)[O-])c1,–,11.6 µM (active)
CCCCNC(=O)CCNC(=O)c1ccc(C(C)(C)C)cc1,–,14.6 µM (active)
COC(=O)[C@]12CCCCC=C1N(Cc1ccc3c(c1)OCO3)C(=O)[C@H](CC(=O)N1CCOCC1)C2,-24.6,–
CC1(C(=O)NS(=O)(=O)Cc2cccc(Cl)c2)CCN1C(=O)Cc1ccc(Cl)cc1Cl (stereo not given),3.11,–
CCOC(=O)N1CCN(C(=O)C[C@@H]2C[C@@]3(C(=O)OC)CCCCC=C3N(CCC3=CCCCC3)C2=O)CC1,0,–
COc1ccccc1C(=O)NC(=S)Nc1ccc(N2CCOCC2)cc1,-7.19,–
CCOC(=O)c1c(C)oc2nc(C)nc(Nc3ccc(CC)cc3)c12,2.93,–
CCN1CCN(C(=O)c2ccc(CN(c3ccc(C)c(C)c3)S(C)(=O)=O)cc2)CC1,-5.68,–
CN(c1ccccc1)S(=O)(=O)c1cccc(NC(=O)Cc2ccc(Cl)cc2)c1,–,5.8 µM (active)
O=C(N/N=C/c1cccc(OCc2ccccc2)c1)c1ccc(Br)o1,-19.2,–
CCC1CN(S(=O)(=O)c2cc(-c3cc(C)no3)ccc2C)c2cc(C)ccc2O1 (stereo not given),-17,–
O=C(NC(C(=O)NCCN1CCOCC1)C12CC3CC(CC(C3)C1)C2)C1CCCCC1 (stereo not given),–,14.6 µM (active)
Cc1ccccc1N1CCN(CC(=O)NCc2ccc(Cl)cc2)CC1,-0.77,–
C=CCn1c2ccccc2c2nnc(SC(CC)C(=O)Nc3nc(C)c(C(=O)OCC)s3)nc21 (stereo not given),–,2.31 µM (active)
O=C(Nc1cccc(S(=O)(=O)N2CCCCC2)c1)c1cncc(Br)c1,-2.51,–
CCN(CC)S(=O)(=O)c1cc(C(=O)Nc2ccccn2)ccc1C,–,23.1 µM (active)
O=C(O)CCCCCNc1ncnc2ccc(Br)cc12,-28.3,–
CCOC(=O)c1cc(-c2ccccc2)n(-c2cccc(C(=O)Nc3cc(OC)cc(OC)c3)c2)c1C,17.9,–
CCOC(=O)c1c(C)[nH]c(C(=O)OCC(=O)N2CCCC2=O)c1C,7.52,–
O=C1N(Cc2ccccc2)c2ccc(Cl)cc2C1(O)c1c[nH]c2ccccc12 (stereo not given),15.1,–
COCOc1cccc(CN2CCC(C)(Oc3ccc(SC)cc3)C2)c1 (stereo not given),-12.9,–
COc1cc(C(=O)N(Cc2ccc(C(C)C)cc2)C2CCS(=O)(=O)C2)cc(OC)c1OC (stereo not given),-15.3,–
COc1ccc2c(CNCCc3ccccc3C)c(C(=O)O)n(Cc3ccccc3C)c2c1,3.86,–
O=C(NCCO)c1cccc(-c2cccc3nccn23)c1,2.1,–

Structure (SMILES),"activity change, negative = cytotoxicity [%]",Potency
O=C(NCC1CCCO1)c1cc2c([nH]c3ccccc32)c(-c2ccc(F)cc2)n1 (stereo not given),–,11.6 µM (active)
CCCC1=Nc2cc(C(=O)NCc3ccco3)ccc2Sc2ccccc21,–,4.11 µM (active)
O=C(NC(c1ccco1)c1cc(Cl)c2cccnc2c1O)c1ccccc1 (stereo not given),-9.61,–
Cc1cc(C(=O)NNC(=S)NC(C)c2ccccc2)cs1 (stereo not given),–,14.6 µM (active)
CC(NC(=O)c1ccccc1SCC(=O)N1CCCC1)c1ccccc1 (stereo not given),-20.8,–
O=C(CSc1ccc(-c2ccco2)nn1)NCc1ccc2c(c1)OCO2,-23.5,–
CCN(CC)S(=O)(=O)c1ccc(N(C)Cc2cccc(OC)c2OC)nc1,–,6.51 µM (active)
O=C(OCc1cn([C@@H]2C[C@H](c3ccc(Cl)cc3)N(Cc3cccs3)C[C@H]2O)nn1)c1ccccc1,-16.6,–
O=C(CNCc1ccc(F)cc1)Nc1ccccc1-c1ccccc1,–,13 µM (active)
COc1cccc(NC(=O)CSc2nnc(-c3cccnc3)o2)c1,-1.74,–
O=C(CN1CCCCCC1)Nc1ccc(S(=O)(=O)N2CCCCC2)cc1,-21.5,–
CNC(=O)C1CN(C(=O)c2cccc(S(=O)(=O)N3CCc4ccccc43)c2)c2ccccc2O1 (stereo not given),-22.8,–
Cc1nn(-c2ccccc2)nc1C(=O)OCC(=O)N1CCCCC1C (stereo not given),–,23.1 µM (active)
CN(c1ccccc1)S(=O)(=O)c1ccc(Cl)c(C(=O)OCC(=O)NCc2ccco2)c1,2.26,–
CCOC(=O)N1CCN(C(=O)CN(c2ccc(C)c(C)c2)S(=O)(=O)c2ccccc2)CC1,–,1.16 µM (active)
C=CCn1nc(C(=O)OCC)cc1-c1sc(NC(=O)c2ccccc2)nc1C,-21.4,–
CCOC(=O)c1c(NC(=O)c2cc(-c3ccc(Cl)cc3)on2)sc2c1CCCC2,6.22,–
Cc1ccc(Cc2nc3ccccc3nc2SCC(=O)Nc2cccc(C(F)(F)F)c2)cc1,0,–
Cc1ccccc1CN1CCN(C(=O)c2cccc(F)c2)CC1,-5.87,–
O=C(CN1C(=O)NC(Cc2ccccc2)(Cc2ccccc2)C1=O)NCC1CCCCC1,–,20.6 µM (active)
O=[N+]([O-])c1ccccc1OCCCCN1CCCCC1,-24.1,–
O=C(Nc1ccc2c(c1)CCC2)c1cccc(S(=O)(=O)N2CCN(c3ccc(F)cc3)CC2)c1,3.08,–
COc1ccc(C(=O)N2CCCCC2c2cc(C(=O)Nc3ccc(F)c(Cl)c3)no2)cc1 (stereo not given),-11.6,–
COc1ccccc1N1CC(O)=C(c2nc3ccccc3s2)C1=N,–,10.3 µM (active)
C[C@@H]1CC2=C(C(=O)OC(C)(C)O2)[C@@H](C2CC2)O1,0,–

Structure (SMILES),"activity change, negative = cytotoxicity [%]",Potency
COc1ccc(CC(=O)Nc2ccc(-c3nc4ccccc4s3)c(C)c2)cc1,11.6,–
O=C(c1ccc(S(=O)(=O)N2CCCC2)cc1)N1CCN(c2ccccc2F)CC1,-7.58,–
COCCCNC(NC(=O)c1ccc(OC)cc1)C(Cl)(Cl)Cl (stereo not given),-0.612,–
CC(=O)Nc1ccc(SC[C@H](Cc2ccccc2)N2CC[C@@H](C)CCC2=O)cc1,0.636,–
CCOC(=O)c1nnn(CC(=O)Nc2cccc(F)c2)c1C(=O)OCC,13.5,–
CCCCCc1c(C)nc(N2CCN(Cc3ccc4c(c3)OCO4)CC2)[nH]c1=O,8.37,–
COc1ccc(-c2coc3c(C(=O)NC(C)C)cccc23)c(C)c1,-5.97,–
O=C(Nc1ccc2c(c1)[C@@H]1C[C@@H](CC(=O)N3CCCCC3)O[C@@H](CO)[C@@H]1O2)NC1CCCCC1,3.39,–
N#CCSc1nc2ccc(N3CCOCC3)cc2c(=O)n1CCc1ccccc1,–,3.26 µM (active)
CN(C)c1cccc2ccccc12,12.3,–
Nc1ncnc2nnsc12,-6.07,–
CCCS(=O)(=O)c1c(Nc2ccccc2C)sc(C(=O)c2ccccc2)c1N,-18.5,–
CC(C)C[C@H]1CN([C@@H](Cc2ccccc2)CN2CCC[C@@H]2CN2C(=O)C(=O)NC[C@@H]2Cc2ccc(O)cc2)C(=O)C(=O)N1CCc1ccccc1,13.8,–
CCCNC(=O)C1(C)CCN1C(=O)C1(c2ccccc2)CC1 (stereo not given),-1.84,–
CCCCNC(=O)OC1CC2CC1[C@H]1CCCCN1C2=O (stereo not given in full),-12.4,–
Cc1cc(C(=O)Nc2nnc(C3CC3)s2)c(C)s1,-22.1,–
FC(F)(F)c1ccccc1Cc1c(-c2ccccc2)nc2c3ccccc3ccn12,5.23,–
CN(C)c1ccc(/C=C2\C=Cc3ccccc32)cc1Br,0.234,–
COc1cccc(Cn2c(SCc3ccc(C(=O)N4CCC(C)CC4)cc3)nc3ccncc32)c1,9.9,–
CC1(C)CC(=O)c2cc(C(=O)NCc3ccccc3)c(=O)[nH]c2C1,20.8,–
COc1ccc(CNC(=O)c2cc3c(-c4ccccc4F)nn(C)c3s2)c(OC)c1,-2.11,–
CC(Oc1ccc2ccccc2c1)C(=O)NNC(=S)NC(=O)c1ccco1 (stereo not given),–,3.66 µM (active)
C[C@H]1CN([C@@H](C)CO)C(=O)CCCn2cc(nn2)CO[C@@H]1CN(C)C(=O)Nc1ccccc1,12.8,–
O=C(Nc1ccc(Cl)cc1)c1csc([C@H]2C[C@H](O)[C@@H](CO)O2)n1,-8.14,–
Cc1ccccc1CN1C(=O)CSCC1(C)C(=O)Nc1c(C)cccc1C (stereo not given),-18,–
